# Assay outcomes as filed in PubChem.
# PAFAH2 FP inh: PAFAH2 (human) inhibition; Q99487; recombinant PAFAH2, FP-rhodamine activity probe, fluorescence polarization; inhibition, % at 3.39 µM; actives 0.99% (n = 340,000);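 active = inhibition above the mean over all tested compounds plus 3 SD, cut at about 30% in these data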;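 also: inhibitors block probe labeling of enzyme so polarization drops; 0% = enzyme with DMSO and 100% = wells lacking PAFAH2 protein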
# PAFAH1B3 FP inh: PAFAH1B3 (human) inhibition | actives 0.28% (n = 340,000) | recombinant PAFAH1B3, FP-rhodamine probe, fluorescence polarization | AID 492972 | inhibition, % at 3.39 µM | Q15102;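 active = inhibition above the screen-wide average of all tested compounds plus 3 SD, cut at about 25% in these data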;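 also: 0% = enzyme with DMSO only and 100% = wells lacking PAFAH1B3 protein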
# PAFAH1B2 FP inh: PAFAH1B2 (human) inhibition. inhibition, % at 3.39 µM. P68402. actives 1.2% (n = 340,000). recombinant PAFAH1B2, FP-rhodamine activity probe, fluorescence polarization;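 active = inhibition above the mean of all tested compounds plus 3 SD, cut at about 24% in these data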;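 also: 0% = enzyme with DMSO and 100% = wells lacking PAFAH1B2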
# Target sequence (P68402 whole entry, looked up): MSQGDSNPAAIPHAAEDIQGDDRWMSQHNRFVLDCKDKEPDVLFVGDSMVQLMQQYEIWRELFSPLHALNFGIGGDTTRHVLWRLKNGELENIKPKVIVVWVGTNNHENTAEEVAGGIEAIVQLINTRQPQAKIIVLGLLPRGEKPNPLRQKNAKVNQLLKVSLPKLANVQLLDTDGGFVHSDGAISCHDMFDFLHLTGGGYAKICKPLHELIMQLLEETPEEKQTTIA
# Fam108B inh: Fam108B inhibition, counter-screen for RBBP9 inhibitors | recombinant Fam108B, FP-Rh probe fluorescence polarization | inhibition, % at 9.51 µM | actives 0.33% (n = 300,000) | AID 1947;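 active = inhibition above the screen mean inhibition plus 3 SD, computed separately per campaign, cut at about 18% in these data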;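 also: inhibitors lower polarization as less probe binds the enzyme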
# pPAFAH inh: pPAFAH (human) enzyme inhibition | Q13093 | recombinant pPAFAH, FP-rhodamine probe fluorescence polarization | inhibition, % at 3.39 µM | actives 1.5% (n = 330,000) | AID 463082;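 active = inhibition above the mean inhibition across the screen plus 3 SD, cut at about 25% in these data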;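 also: inhibitors block binding of the rhodamine activity-based probe so polarization drops; 0% = enzyme with DMSO and 100% = wells lacking pPAFAH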
# PME-1 primary: PME-1 (human) inhibition; Q9Y570; recombinant PME-1, FP-Rh probe fluorescence polarization; inhibition, % at 5.9 µM; actives 0.53% (n = 320,000);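 active = inhibition above the campaign mean of all compounds plus 3 SD, cut at about 26% in these data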;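 also: competitive labeling of PME-1 active site by serine hydrolase directed probe; 0% = PME-1 with DMSO and 100% = wells lacking PME-1 enzyme; inhibitors block probe labeling so polarization falls and inhibition rises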
# Target sequence (Q9Y570 whole entry, looked up): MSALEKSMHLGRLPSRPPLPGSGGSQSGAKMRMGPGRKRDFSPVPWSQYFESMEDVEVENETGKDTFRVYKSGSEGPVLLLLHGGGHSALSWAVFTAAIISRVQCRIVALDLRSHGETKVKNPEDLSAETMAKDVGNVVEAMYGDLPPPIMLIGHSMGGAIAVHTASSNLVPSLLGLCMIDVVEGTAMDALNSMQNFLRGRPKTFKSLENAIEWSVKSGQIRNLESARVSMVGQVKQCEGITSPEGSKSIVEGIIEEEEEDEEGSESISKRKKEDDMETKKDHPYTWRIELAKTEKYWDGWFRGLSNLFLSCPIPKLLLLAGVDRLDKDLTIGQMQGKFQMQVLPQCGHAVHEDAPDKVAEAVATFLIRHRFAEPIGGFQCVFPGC
# Numbers without * were called inactive; nt = no result shown. A selection: hits, their analogues and other compounds. The true share with any hit is near 2.9%.
SMILES,PAFAH2 FP inh,PAFAH1B3 FP inh,PAFAH1B2 FP inh,Fam108B inh,pPAFAH inh,PME-1 primary
Cc1cccc(/C(N)=N/OC(=O)Cc2cccc3ccccc23)c1,1.0,-0.4,-1.7,-3.8,4.5,-0.5
O=P(O)(O)COc1ccccc1P(=O)(c1ccccc1)c1ccccc1,4.5,3.3,-4.8,-2.7,3.5,7.5
COCCNC(=O)c1cccc(S(=O)(=O)N2CC3(C)CC2CC(C)(C)C3)c1 (stereo not drawn),-0.8,7.3,9.2,-0.1,1.0,0.1
CC(=O)C(=Nc1ccc(Cl)cc1Cl)NNc1cccc(Cl)c1,-6.9,0.8,-1.4,8.6,25.0*,12.2
COc1ccc(N(C(=O)c2ccco2)C(C(=O)NC2CCCC2)c2cccs2)cc1OC (stereo not drawn),-8.0,-0.1,10.4,-1.6,3.1,-6.8
O=C(COC(=O)/C=C/c1cccs1)NC(=O)Cc1ccccc1,6.1,9.7,1.9,2.5,4.6,-9.0
Cc1ccc(Cl)cc1NS(=O)(=O)c1ccc2c(c1)NC(=O)C(C)C(=O)N2 (stereo not drawn),11.0,3.1,3.8,-5.3,12.8,-1.9
C[C@@H]1C=C(C(=O)NCc2nc3ccccc3[nH]2)O[C@H](OCc2ccc(CO)cc2)C1,7.1,-1.9,3.9,-5.0,-4.4,-3.1
O=C1N/C(=N\S(=O)(=O)Cc2ccccc2)S/C1=C/c1cc([N+](=O)[O-])ccc1O,12.3,38.9*,28.7*,7.3,31.9*,-12.4
CCN1C(=O)c2cccc3c(S(=O)(=O)Nc4ccccc4)ccc1c23,10.7,-1.6,1.9,-3.8,25.4*,-6.4
COc1ccc(Nc2cnn(-c3nc4ccccc4s3)c(=O)c2Cl)cc1,-11.5,2.7,0.8,1.6,1.8,29.1*
O=C(NC1(O)C(=O)c2ccccc2C1=O)c1c(Cl)cccc1Cl,nt,nt,nt,4.7,7.3,10.0
Cn1nc(-c2ccccc2)c(COC(=O)c2cccc(Cl)c2)c1S(=O)(=O)c1ccccc1,1.8,5.6,0.0,-4.8,2.8,0.8
Cc1c(Br)cc(C(=O)OC2CCN(C)CC2)c(C)c1C,-2.1,-2.3,1.3,-1.1,0.9,-1.6
COc1ccc(S(=O)(=O)Nc2ccc3c(c2)CC(=O)N([C@@H](C)CO)C[C@@H](C)[C@@H](CN(C)Cc2ccccc2)O3)cc1,2.6,6.9,37.6*,nt,10.8,nt
O=C1NNC(c2ccccc2)=N/C1=C\c1ccco1,14.1,1.6,3.5,0.8,26.4*,2.9
O=C(NCc1ccccc1)C1COc2ccccc2O1 (stereo not drawn),-1.9,1.9,4.1,-4.4,4.6,-4.0
Cn1c(COc2ccc(Cl)cc2)nnc1SCc1ncc(-c2ccccc2)o1,14.1,12.1,36.0*,-1.1,-3.9,0.9
CCOc1cc(C2C3=C(CC(C)(C)CC3=O)N(CCCOC)C3=C2C(=O)CC(C)(C)C3)ccc1OC,2.7,12.8,-1.6,-1.3,-3.4,-0.9
COc1ccc(NC(=O)CC2Nc3ccccc3NC2=O)c([N+](=O)[O-])c1 (stereo not drawn),0.3,3.9,1.3,-2.9,10.7,1.1
COC(=O)C12OCC34C(CC5C(C)=C(O)C(=O)CC5(C)C3C(O)C1O)OC(=O)C(OC(=O)C=C(C)C)C24 (stereo not drawn),1.0,5.1,3.1,nt,nt,nt
Cc1ccc(C)n1-c1ccc(C(=O)O)cc1,nt,nt,nt,5.2,30.6*,-11.8
CC(=O)Nc1ccc(NC(=O)C(C)OC(=O)C(C)SCC(=O)Nc2ccc(F)cc2)cc1 (stereo not drawn),4.4,6.4,-1.5,5.9,3.3,-2.5
COc1ccc2cc3c(N)c(C(=O)NCc4ccco4)sc3nc2c1,10.4,1.1,-1.0,4.9,8.3,34.5*
O=S(=O)(c1ccc(Cl)cc1)N1CCN2CCCC2C1 (stereo not drawn),12.4,5.5,27.3*,1.9,0.0,-2.2
SMILES,PAFAH2 FP inh,PAFAH1B3 FP inh,PAFAH1B2 FP inh,Fam108B inh,pPAFAH inh,PME-1 primary
Oc1cccc(/C=N/Nc2cc(N3CCCC3)nc(N3CCCC3)n2)c1,-6.1,7.6,3.5,7.8,11.3,30.8*
S=c1[nH]nc(-c2ccco2)n1/N=C/c1ccc(Cl)cc1Cl,18.1,6.0,14.7,2.6,31.3*,24.0
CCCCCN(C(=O)CSc1n[nH]c(-c2ccc(C)cc2)n1)c1c(N)n(CCCC)c(=O)[nH]c1=O,-1.9,4.2,29.2*,3.3,-2.6,-4.7
CCN1CC=C2C(C#N)=C(N)C(C#N)(C#N)C(CCc3ccccc3)C2C1 (stereo not drawn),2.5,1.5,26.1*,0.4,24.9*,3.6
Cc1nc(C/C(=N\N)c2ccc(O)cc2O)cs1,-1.9,4.7,2.5,-1.3,6.0,5.8
CCCNC(=O)C1CC(=O)N(c2ccc(OCc3ccc(F)cc3)cc2)C1 (stereo not drawn),2.5,-5.9,0.3,1.1,3.6,0.3
Nc1cc(=O)[nH]c(SCC(=O)NC2CCCc3ccccc32)n1 (stereo not drawn),2.4,3.4,8.6,2.7,4.5,-3.0
Cc1cc(NC(=O)CCN2C(=O)c3ccccc3C2=O)no1,-3.2,6.6,6.1,-3.1,3.5,-1.5
Cc1ccc(S(=O)C(c2ccccc2)c2ccccc2)cc1 (stereo not drawn),-4.0,9.8,8.5,nt,nt,nt
NC(=O)/C(=C/c1ccco1)C(N)=S,6.7,16.2,10.1,6.0,25.8*,-3.1
NC(=O)C(CC(=O)O)NC(=O)[C@@H]1CCCNc2c(I)cc([N+](=O)[O-])cc2C(=O)N[C@@H](CO)C(=O)N[C@@H](Cc2ccc(O)cc2)C(=O)N1 (stereo partly drawn),-1.5,7.3,8.3,-1.5,26.3*,-0.3
CC1(OC(=O)CCc2ccccc2)C(=O)C=C2C=C(c3ccsc3)OC=C2C1=O (stereo not drawn),nt,nt,nt,5.6,54.6*,9.0
C=C(C)CN(CC)Cc1c(C(=O)N(C)CCCC)nc2ccccn12,-9.9,-4.0,0.7,-5.6,1.7,-1.1
COc1ccc(NS(=O)(=O)c2ccc(C)c(C(=O)N(C)Cc3ccc(C)cc3)c2)cc1,7.1,9.0,-0.6,-2.1,27.5*,6.7
CCOc1cc(CNc2ccc(N(C)C)cc2)cc(Br)c1OCC(=O)NC(C)(C)C,9.9,7.0,5.5,2.7,34.3*,8.7
N#Cc1c(SCC(=O)Nc2ccc(Cl)cc2Cl)sc2c(O)cc(=O)[nH]c12,10.2,8.3,1.4,-3.4,30.1*,-10.7
N#Cc1cc2c(nc1SCC(O)CS(=O)(=O)Cc1ccc(Cl)cc1)CCCC2 (stereo not drawn),9.8,-1.9,29.6*,0.5,14.1,7.1
Cc1ncsc1CCOC(=O)c1ccc([N+](=O)[O-])cc1,-1.8,1.7,0.8,4.2,-0.2,-6.5
Oc1ccc(Br)cc1-c1cc(-c2ccccc2)n[nH]1,-14.8,-9.8,-3.2,-24.1,5.8,-28.4
